Our source for the binding signal values is PMC10812921, “Transcriptional Coactivator BOB1 (OBF1, OCA-B) Modulates the Specificity of DNA Recognition by the POU-Domain Factors OCT1 and OCT2 in a Monomeric Configuration”.

The target in experiment [1] is POU1 (OCT1 POU domain) (human, UniProt P14859 260-458). Nature of the experiment: EMSA-SELEX-seq; no BOB1; 20 mM Tris-HCl pH 7.6, 140 mM NaCl, 10% glycerol, 0.5 mM EDTA, 0.05% Triton X-100, 0.1 mg/mL BSA, 0.1 mg/mL poly(dI-dC), 5 mM DTT, room temperature, 20 min; high values mean tight binding. The settings on record: protein: recombinant; dsDNA, one strand shown. In outline:
(§1)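 Tagged POU-domain proteins were produced in E. coli BL21, purified under denaturing conditions and renatured before use. They were mixed at 30 ng with 300 ng of a PCR-amplified double-stranded random 35-nt library, with or without 28 ng coactivator protein, in 20 μL Tris–HCl pH 7.6 binding buffer, incubating 20 min at RT. Complexes cut from native 6% PAGE were eluted and PCR-amplified over four rounds, then sequenced by Illumina, with binding preference taken as the percentage of sequenced 8-mers matching a motif pattern.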
A general note: A gel shift assay detects complexes by their altered migration in electrophoresis.

The target in experiment [2] is T1, POU2 (OCT2 POU domain) (human, UniProt P09086 175-386).
T1 sequence: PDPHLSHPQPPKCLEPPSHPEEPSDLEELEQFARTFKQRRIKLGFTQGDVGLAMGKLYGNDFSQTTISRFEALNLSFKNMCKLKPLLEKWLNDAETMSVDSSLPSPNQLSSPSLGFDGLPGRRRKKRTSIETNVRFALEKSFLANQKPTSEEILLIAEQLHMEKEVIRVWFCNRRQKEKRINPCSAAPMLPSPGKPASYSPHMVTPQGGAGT
The description is as above. To be noted: protein: recombinant; dsDNA, one strand shown. In outline: as §1

The target in experiment [3] is POU1 (OCT1 POU domain);BOB1 (OBF1, OCA-B) (human;human, UniProt P14859;Q16633 260-458;1-256, |). Description: EMSA-SELEX-seq; with BOB1 (ternary complex band); 20 mM Tris-HCl pH 7.6, 140 mM NaCl, 10% glycerol, 0.5 mM EDTA, 0.05% Triton X-100, 0.1 mg/mL BSA, 0.1 mg/mL poly(dI-dC), 5 mM DTT, room temperature, 20 min; high values mean tight binding. To be noted: protein: recombinant;recombinant; copies: 1;1; dsDNA, one strand shown. In outline: as §1

For experiment [4], the target named is T2, POU2 (OCT2 POU domain);BOB1 (OBF1, OCA-B) (human;human, UniProt P09086;Q16633 175-386;1-256, |).
T2 sequence 1: T1 sequence
T2 sequence 2: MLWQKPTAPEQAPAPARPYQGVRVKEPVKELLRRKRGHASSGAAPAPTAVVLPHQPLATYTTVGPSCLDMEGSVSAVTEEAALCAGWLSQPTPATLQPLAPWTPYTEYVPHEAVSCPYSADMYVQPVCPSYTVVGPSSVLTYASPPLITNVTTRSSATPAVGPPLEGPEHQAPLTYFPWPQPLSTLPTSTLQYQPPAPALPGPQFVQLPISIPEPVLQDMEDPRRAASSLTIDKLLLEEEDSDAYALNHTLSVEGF
The description is as above. To be noted: protein: recombinant;recombinant; copies: 1;1; dsDNA, one strand shown. In outline: as §1

POU1 (OCT1 POU domain), sequence (P14859 260-458): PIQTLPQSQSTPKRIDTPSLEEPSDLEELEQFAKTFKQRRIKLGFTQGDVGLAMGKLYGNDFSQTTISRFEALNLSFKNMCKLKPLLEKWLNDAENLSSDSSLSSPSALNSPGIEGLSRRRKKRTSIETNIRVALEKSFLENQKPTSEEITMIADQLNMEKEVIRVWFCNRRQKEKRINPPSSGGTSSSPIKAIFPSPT

Turning to ACACAAAC, the binding signal in experiment [1] is 0.0236 % of ANNNNAAN 8-mers; in experiment [2] it was 0.019 % of ANNNNAAN 8-mers; in experiment [3], 0.0398 % of ANNNNAAN 8-mers; in experiment [4], 0.0297 % of ANNNNAAN 8-mers.
The corresponding values for AAGGCAAC are 0.0187 % of ANNNNAAN 8-mers, 0.0167 % of ANNNNAAN 8-mers, 0.0195 % of ANNNNAAN 8-mers and 0.0264 % of ANNNNAAN 8-mers.
Regarding AAGTGAAT, the binding signal in experiment [1] was 0.105 % of ANNNNAAN 8-mers; in experiment [2], 0.123 % of ANNNNAAN 8-mers; in experiment [3] it was 0.0796 % of ANNNNAAN 8-mers; in experiment [4] it was 0.0669 % of ANNNNAAN 8-mers.
The corresponding values for AATGTAAA are 0.614 % of ANNNNAAN 8-mers, 0.509 % of ANNNNAAN 8-mers, 0.547 % of ANNNNAAN 8-mers and 0.552 % of ANNNNAAN 8-mers.
Consider AAAGCAAC, for which the binding signal is 0.0256 % of ANNNNAAN 8-mers in experiment [1], 0.0259 % of ANNNNAAN 8-mers in experiment [2], 0.0281 % of ANNNNAAN 8-mers in experiment [3] and 0.0272 % of ANNNNAAN 8-mers in experiment [4].
For AGCGAAAG, in that order: 0.0248 % of ANNNNAAN 8-mers, 0.0242 % of ANNNNAAN 8-mers, 0.0332 % of ANNNNAAN 8-mers and 0.0239 % of ANNNNAAN 8-mers.
For AACCGAAC, in that order: 0.013 % of ANNNNAAN 8-mers, 0.0173 % of ANNNNAAN 8-mers, 0.0117 % of ANNNNAAN 8-mers and 0.0198 % of ANNNNAAN 8-mers.
The corresponding values for AGATGAAT are 0.119 % of ANNNNAAN 8-mers, 0.171 % of ANNNNAAN 8-mers, 0.0765 % of ANNNNAAN 8-mers and 0.09 % of ANNNNAAN 8-mers.
As to AGAGGAAT, the binding signal in experiment [1] was 0.0828 % of ANNNNAAN 8-mers; in experiment [2], 0.115 % of ANNNNAAN 8-mers; in experiment [3], 0.0652 % of ANNNNAAN 8-mers; in experiment [4], 0.0859 % of ANNNNAAN 8-mers.
In the case of ATCTTAAT, the binding signal in experiment [1] was 0.126 % of ANNNNAAN 8-mers; in experiment [2] it was 0.176 % of ANNNNAAN 8-mers; in experiment [3] it was 0.103 % of ANNNNAAN 8-mers; in experiment [4], 0.135 % of ANNNNAAN 8-mers.
For AAGCAAAG, in that order: 0.0847 % of ANNNNAAN 8-mers, 0.0501 % of ANNNNAAN 8-mers, 0.125 % of ANNNNAAN 8-mers and 0.0537 % of ANNNNAAN 8-mers.
The corresponding values for ATGTGAAC are 0.0374 % of ANNNNAAN 8-mers, 0.0386 % of ANNNNAAN 8-mers, 0.0367 % of ANNNNAAN 8-mers and 0.0388 % of ANNNNAAN 8-mers.
The corresponding values for ACTCAAAT are 0.0889 % of ANNNNAAN 8-mers, 0.061 % of ANNNNAAN 8-mers, 0.127 % of ANNNNAAN 8-mers and 0.0768 % of ANNNNAAN 8-mers.
For the sequence ACGGTAAA, the binding signal in experiment [1] was 0.0389 % of ANNNNAAN 8-mers; in experiment [2] it was 0.0524 % of ANNNNAAN 8-mers; in experiment [3] it was 0.0507 % of ANNNNAAN 8-mers; in experiment [4] it was 0.0504 % of ANNNNAAN 8-mers.
The corresponding values for AGGCCAAC are 0.0107 % of ANNNNAAN 8-mers, 0.0115 % of ANNNNAAN 8-mers, 0.0113 % of ANNNNAAN 8-mers and 0.0157 % of ANNNNAAN 8-mers.
AGGAGAAG: the binding signal in experiment [1] is 0.045 % of ANNNNAAN 8-mers; in experiment [2] it was 0.0472 % of ANNNNAAN 8-mers; in experiment [3] it was 0.0507 % of ANNNNAAN 8-mers; in experiment [4], 0.0438 % of ANNNNAAN 8-mers.
On to AGTAGAAG, for which the binding signal is 0.0404 % of ANNNNAAN 8-mers in experiment [1], 0.0391 % of ANNNNAAN 8-mers in experiment [2], 0.0336 % of ANNNNAAN 8-mers in experiment [3] and 0.0297 % of ANNNNAAN 8-mers in experiment [4].
As for ATTTGAAT, the binding signal in experiment [1] was 1.84 % of ANNNNAAN 8-mers; in experiment [2], 1.5 % of ANNNNAAN 8-mers; in experiment [3] it was 1.92 % of ANNNNAAN 8-mers; in experiment [4] it was 2.32 % of ANNNNAAN 8-mers.
For ACCATAAT, in that order: 0.082 % of ANNNNAAN 8-mers, 0.0967 % of ANNNNAAN 8-mers, 0.0367 % of ANNNNAAN 8-mers and 0.0495 % of ANNNNAAN 8-mers.
In the case of ACTTAAAC, the binding signal in experiment [1] was 0.0336 % of ANNNNAAN 8-mers; in experiment [2], 0.046 % of ANNNNAAN 8-mers; in experiment [3], 0.0277 % of ANNNNAAN 8-mers; in experiment [4] it was 0.0355 % of ANNNNAAN 8-mers.
For AGGAGAAT, in that order: 0.0789 % of ANNNNAAN 8-mers, 0.0771 % of ANNNNAAN 8-mers, 0.0624 % of ANNNNAAN 8-mers and 0.0702 % of ANNNNAAN 8-mers.
The corresponding values for ACCGTAAT are 0.0454 % of ANNNNAAN 8-mers, 0.0529 % of ANNNNAAN 8-mers, 0.0332 % of ANNNNAAN 8-mers and 0.0495 % of ANNNNAAN 8-mers.
For ATGGAAAT, in that order: 0.943 % of ANNNNAAN 8-mers, 0.723 % of ANNNNAAN 8-mers, 0.958 % of ANNNNAAN 8-mers and 0.982 % of ANNNNAAN 8-mers.
Take AATATAAA: the binding signal in experiment [1] was 0.156 % of ANNNNAAN 8-mers; in experiment [2], 0.178 % of ANNNNAAN 8-mers; in experiment [3] it was 0.107 % of ANNNNAAN 8-mers; in experiment [4], 0.101 % of ANNNNAAN 8-mers.
Take ACTGAAAC: the binding signal in experiment [1] was 0.0164 % of ANNNNAAN 8-mers; in experiment [2] it was 0.019 % of ANNNNAAN 8-mers; in experiment [3] it was 0.0238 % of ANNNNAAN 8-mers; in experiment [4], 0.0173 % of ANNNNAAN 8-mers.
The corresponding values for ATTTTAAT are 0.672 % of ANNNNAAN 8-mers, 0.679 % of ANNNNAAN 8-mers, 0.258 % of ANNNNAAN 8-mers and 0.221 % of ANNNNAAN 8-mers.
The corresponding values for ACAGTAAC are 0.0149 % of ANNNNAAN 8-mers, 0.0242 % of ANNNNAAN 8-mers, 0.0148 % of ANNNNAAN 8-mers and 0.0149 % of ANNNNAAN 8-mers.
The corresponding values for AACTGAAA are 0.0358 % of ANNNNAAN 8-mers, 0.0386 % of ANNNNAAN 8-mers, 0.0382 % of ANNNNAAN 8-mers and 0.038 % of ANNNNAAN 8-mers.
